Source: PubChem BioAssay (National Center for Advancing Translational Sciences (NCATS))
Sm TGR block: S. mansoni TGR enzyme inhibition; Q962Y6; Potency, µM (titrated, usually from 114 µM), most hits filed as inhibitors; AID 485364; purified TGR, DTNB reduction, TNB absorbance 405 nm; 360,000 tested, 3% active; further: nearly all actives have a fitted effect of over 60% in size
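TGR 20 nM + NADPH 100 uM (dispensed conc.), cpd preinc 15 min RT; start with NADPH (500 uM addition) then DTNB (15 mM addition). Kinetic TNB absorbance, 405 nm filter. Four-parameter Hill fit across titration.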
Pf growth 96h: P. falciparum growth inhibition at 96 hour, primary screen for plastid delayed-death inhibitors; P. falciparum luciferase reporter growth, 96 h; AID 504834; Potency, µM (top dose mostly 28.7 µM), most hits filed as inhibitors; 320,000 tested, 6.9% active
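Plates of compound plus infected erythrocytes (2% hematocrit, 0.05% parasitemia final) incubate 96 hours, 37 C, 5% CO2. Detection reagent added; reduced luminescence from the parasites' luciferase reporter flags inhibition.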
HCV inhibitor: inhibitors of hepatitis C virus infection; Potency, µM (doses to about 41.8 µM), hits mostly inhibitors; 340,000 tested, 3.4% active; Huh7.5.1 HCVcc-Cre infection, luciferase reporter, 44 h
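Antiviral activity was scored by luciferase reporter output from cells infected with HCVcc-Cre (~0.5 moi) in presence of compound, 44 h infection period, cells seeded 1,000/well 4 h prior.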
HCMV inh: blocks human cytomegalovirus replication | HFF cells, HCMV-luciferase reporter, 72 h; hits give low values | activity change, negative = inhibition, % at 57.5 µM | 410,000 tested, 4.5% active; in the data active means activity change below about -60%; inconclusive means no clear call, values can overlap the other calls; inactive means above about -39%
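Two compound doses tested in HFFs infected with HCMV-luciferase, MOI 1 PFU/cell, 72 h at 37C. Lysate luminescence read with OneGlo; data normalized against buffer-only and 10uM Salinomycin inhibitor controls.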
Pf growth 48h: P. falciparum growth inhibition at 48 hours (one generation). P. falciparum luciferase growth in erythrocytes, 48 h. Potency, µM (doses to about 28.7 µM), hits mostly inhibitors. 310,000 tested, 5.9% active. AID 504832
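Firefly luciferase activity from engineered P. falciparum reports growth; inhibitors lower the luminescent signal. Cultures contained 2% hematocrit erythrocytes at 0.1% final parasitemia.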
SARS PLpro yeast: SARS-CoV PLP inhibition in yeast; S. cerevisiae expressing SARS-CoV PLpro, growth rescue; Potency, µM (doses to about 32.9 µM), most hits filed as activators; 330,000 tested, 0.19% active; calls by dose curve; further: nearly all actives have a fitted effect of over 55% in size
A number is an active result; n = inactive; u = inconclusive; x = not tested or not shown; ! = not active in a repeat; [ ] = another dose, or the depositor's remark. Most compounds without a hit are left out; they make up all but 15% or so of the library. Unless noted, the call rests on the fitted dose curve; in most records, active means well fitted curve in the direction sought with a large enough effect; inconclusive means small, poorly fitted or top-dose-only effect, or another doubt; inactive means no such curve, though single readings can be large; an effect the other way counts as inactive or inconclusive.

SMILES	Sm TGR block	Pf growth 96h	HCV inhibitor	HCMV inh	Pf growth 48h	SARS PLpro yeast
COc1ccc(C)cc1NC(=O)C(NC(=O)c1cc(OC)c(OC)c(OC)c1)C(C)C (stereo unspecified)	n	13µM	u	n	n	n
CCN(C(=O)CCS(=O)(=O)c1ccc2c(c1)oc(=O)n2C)c1ccc(OC)cc1	u	10.4µM	n	-63.5!	n	n
Cc1nn2c(N3CCN(c4ccccn4)CC3)cc(C(C)C)nc2c1-c1ccccc1	n	u	u	u	3.3µM	n
COc1ccc(NS(=O)(=O)c2cc(NC(=O)c3cnccn3)ccc2N2CCCC2)cc1	n	n	u	u	u	n
CS(=O)(=O)c1ccc(Cl)c(NC(=O)CCl)c1	6.3µM	u	u	n	9.3µM	n
O=C1NCN(c2ccccc2)C12CCN(CC1COc3ccccc3O1)CC2 (stereo unspecified)	x	n	x	x	u	x
O=C(NCCc1ccc(F)cc1)c1ccncc1	n	n	n	n	n	n
CC(C)(C)OC(=O)NCCCCCc1nnc(SCc2ccc(F)cc2)o1	n	u	u	-66.8	u	n
CCc1ccc(NC(=O)C2CCN(c3ncnc4c3nc3n4CCCCC3)CC2)cc1	n	u	u	-73	n	n
COc1ccc2c(c1)CCCC21NC(=O)N(CC(=O)c2cc(F)ccc2F)C1=O (stereo unspecified)	n	u	n	n	u	n
COc1cc(/C=C/C(=O)N(C)CC(=O)Nc2ccccc2SC)cc(OC)c1OC	x	x	n	n	x	n
O=C(c1ccc(Cl)cc1)N1CCN(c2ccnc3cc(Cl)ccc23)CC1	x	n	u	u	13.1µM	n
CCCOc1cc(C)nc(-c2ccccc2O)n1	n	n	n	-65	n	n
CCN(C)C(=O)C1=COC2=NC(=O)N(Cc3cccc(Cl)c3)CCN12	x	x	x	n	x	x
C/C(=N\NC(=O)C1CC1)c1ccc(Cl)cc1	n	5.2µM	n	n	u	n
CCC1S/C(=N/N=C/c2ccco2)N(Cc2ccccc2C)C1=O (stereo unspecified)	39.8µM	u	u	n	u	n
COC(=O)C1=C(C)N(Cc2ccccc2)C(=NCCc2c[nH]c3ccccc23)N[C@H]1c1cccc(C(F)(F)F)c1	n	13µM	u	x	u	n
CC(=O)NS(=O)(=O)c1ccc(NC(=O)/C=C/c2ccc(C)o2)cc1	x	4.65µM	n	n	n	n
COc1ccc(CCNC(=O)Cn2c(=O)nc(-c3ccccc3)c3ccccc32)cc1OC	n	x	x	n	x	x
Cc1ccc(Cn2c(=N)c(C(=O)NCC3CCCO3)cc3c(=O)n4cccc(C)c4nc32)cc1 (stereo unspecified)	n	u	11.2µM	-107.4	u	n
COc1ccc(Nc2cc3c(cn2)ncn3Cc2ccccc2)cn1	x	x	x	n	x	x
CCCCn1c(N)c(N(CCOC)C(=O)c2ccc(Br)s2)c(=O)[nH]c1=O	n	u	n[8.37 µM]	n	n	n
COc1ccc(O)c(C(=O)C2c3ccccc3C(=O)N2c2ccc(C)cc2)c1 (stereo unspecified)	n	1.5µM	n	n	u	n
O=C(/C=C/c1ccco1)N1CCN(c2ncccn2)CC1	20µM	n	n	n	n	n
CCOc1ccc(NC(=O)CN2CCN(C3c4ccccc4-c4ccccc43)CC2)cc1	n	n	u	n	13µM	n
SMILES	Sm TGR block	Pf growth 96h	HCV inhibitor	HCMV inh	Pf growth 48h	SARS PLpro yeast
Cc1ccc(CNC(=O)Cn2c3ncccc3c(=O)n2-c2ccccc2)cc1	n	x	x	n	x	x
O=C1NC(=O)C(Cc2ccc(O)cc2)N1 (stereo unspecified)	x	x	n	n	x	x
CNC(=S)N(Cc1cc2ccc(OC)cc2[nH]c1=O)CC1CCCO1 (stereo unspecified)	x	13µM	n	n	n	n
Cc1ccc(CN2C(=O)N(c3ccc(F)cc3)C(=O)C2CC(=O)Nc2ccc(Cl)cc2)cc1 (stereo unspecified)	n	x	x	n	x	x
CC1(C(=O)NS(=O)(=O)C2CC2)CCCN(C(=O)Cc2ccc(F)cc2)C1 (stereo unspecified)	x	x	x	n	x	x
COc1cccc(CNC(=O)c2cc(S(=O)(=O)N3CCOCC3)cn2C)c1	n	u	n	n	n	n
O=C(O)c1ccc(N2C(=O)CC(N3CCN(c4cccc(C(F)(F)F)c4)CC3)C2=O)cc1 (stereo unspecified)	89.1µM	n	n	n	n	n
CN(C)Cc1c[nH]c2ccccc12	n	9.3µM	n	n	u	n
O=C(CSc1nncn1-c1cccnc1)Nc1cccc(C(F)(F)F)c1	n	n	n	n	n	n
COc1ccc(Br)cc1C(=O)Nc1ccccc1N1CCN(C(=O)c2ccccc2)CC1	n	n	11µM	u	u	n
O=c1[nH]c2ccccc2n1C1CCN(C(CCc2ccccc2)c2nnnn2C2CCCCC2)CC1 (stereo unspecified)	x	x	x	-91	x	x
CCCCOc1ccc(C(O)(CCC)CCN2CCOCC2)cc1 (stereo unspecified)	40µM	n	u	n	n	n
O=C(CSc1nc2ccc(Cl)cc2[nH]1)NCc1ccco1	14.1µM	u	n	n	n	n
O=C(Nc1ccc(F)cc1)N1CCN(c2ccc3nnc(-c4ccc(F)cc4)n3n2)CC1	n	u	u	-69!	x	n
Cc1ccc(C)n1C1C(=O)N(Cc2ccc(C(C)C)cc2)c2ccccc21 (stereo unspecified)	x	x	x	n	x	x
Oc1ccc(Cl)cc1-c1cc(-c2ccco2)[nH]n1	45µM	u	n	n	u	n
NN(Cc1ccccc1)C(=S)Nc1ccc(Cl)c(Cl)c1	n	n	n	n	n	n
Cc1ccc(CNC(=O)Cc2c(C)c3cc4c(C)coc4cc3oc2=O)cc1	n	x	x	n	x	x
COc1ccc(N2C(=O)CC(N3CCN(c4cccc(Cl)c4)CC3)C2=O)cc1 (stereo unspecified)	n	n	n	n	n	n
O=C(Nc1ccccc1C(F)(F)F)N1CCN(c2ccc3nnc(-c4ccc(F)cc4)n3n2)CC1	n	u	u	n	12µM	n
C=CCNC(=S)N/N=C/c1cn(C)c2ccccc12	u	u	35µM	n	8.3µM	n
CCCCOc1ccc(C(O)(CC)CCN2CCOCC2)cc1 (stereo unspecified)	20µM	n	n	n	n	n
COc1ccccc1C1Nc2c(sc3nc(C)cc(C)c23)C(=O)N1c1ccccc1 (stereo unspecified)	n	x	x	n	x	x
O=C(Cc1ccc(NC(=O)C2CCCN(C(=O)c3ccccc3)C2)cc1)Nc1cccc(C(=O)N2CCCC2)c1 (stereo unspecified)	x	x	x	n	x	x
O=C1c2cccc3cc([N+](=O)[O-])cc(c23)C(=O)N1CCN1CCCC1	n	u	1.12µM	-100.2	9.28µM	n
c1ccc(Nc2ncnc3sc4c(c23)CCC4)cc1	n	n	u	n	n	n
CCCC(=NCc1ccccc1)C1=C(O)C(C(=O)OC)C(C)(C)CC1=O (stereo unspecified)	n	u	n	n	x	n
COC(=O)C1=C(C)N(Cc2ccc(C(F)(F)F)cc2)C(=NCc2ccccc2)NC1c1cccc(Cl)c1 (stereo unspecified)	x	x	x	-100	x	x
